Measured values taken from PubChem BioAssay (Tox21).
Activity calls are given as the source filed them. A call without a number means that no potency is given here. Unless noted, calls come from the whole dose curve; as a rule, active = well fitted curve in the direction sought with a large enough effect in the repeat runs; inconclusive = weak or mixed curves; inactive = no such curve, though single readings can be large; an effect the other way counts as inactive or inconclusive.

What was measured:
[1] = qHTS assay to test for compound auto fluorescence at 590 nm (red) in HepG2 cells (AID 720674)
Method in brief: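 We screened compounds on adherent HepG2 cells, incubating them for an hour at 37 C in 5% CO2 before reading emission at 590 nm under 540 nm excitation; values reflect equivalence to Rose Bengal sodium fluorescence.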

[2] = qHTS assay to test for compound auto fluorescence at 535 nm (green) in HepG2 cells (AID 720675)
[3] = qHTS assay to test for compound auto fluorescence at 535 nm (green) in HEK293 cells (AID 720680)
[4] = qHTS assay to test for compound auto fluorescence at 535 nm (green) in HEK293 cell free culture (AID 720682)
Method in brief: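 Using fluorescein as calibrant, autofluorescence was quantified at 485/535 nm in cell-free DMEM containing 10% FBS after pintool addition of compound or vehicle.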

[5] = qHTS assay to test for compound auto fluorescence at 590 nm (red) in HepG2 cell free culture (AID 720684)
Method in brief: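 Cell-free; medium MEM + 10% FBS; compound or DMSO added by pintool; read Ex 540/Em 590 nm; Rose Bengal sodium as red reference fluorophore.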

[6] = target: Glucocorticoid receptor (Homo sapiens) (UniProt P04150); experiment: qHTS assay to identify small molecule agonists of the glucocorticoid receptor (GR) signaling pathway (AID 720691; active = well fitted activation curve with a large enough effect in the signal ratio in the repeat runs, not every such curve was filed as active; inconclusive = weak or mixed curves, or effect the other way; inactive = no such curve, though single readings can be large or run the other way; the % refers to the signal ratio)
Method in brief: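 Measures GR pathway activation through a GRE-beta-lactamase reporter stably integrated in HeLa cells, with 18 h compound treatment at 37 C and fluorescence detection using a FRET substrate.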

[7] = qHTS assay for identifying genotoxic compounds that show differential cytotoxicity against isogenic chicken DT40 cell lines with known DNA damage response pathways - wild type cell line (AID 743012); note: nearly all actives have a fitted effect of over 60% in size; note: potency is the fitted concentration of half-maximal effect
Method in brief: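 Endpoint: CellTiter-Glo luminescence, 30 min RT. Cells: wild type DT40, 300/well. Exposure: compounds in DMSO, 40 h, 37 C/5% CO2, after ~0.5 h pre-incubation.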

[8] = qHTS assay for identifying genotoxic compounds that show differential cytotoxicity against isogenic chicken DT40 cell lines with known DNA damage response pathways - Rev3 mutant cell line (AID 743014); note: nearly all actives have a fitted effect of over 55% in size; note: potency is the fitted concentration of half-maximal effect
[9] = qHTS assay for identifying genotoxic compounds that show differential cytotoxicity against isogenic chicken DT40 cell lines with known DNA damage response pathways - Rad54/Ku70 mutant cell line (AID 743015); note: nearly all actives have a fitted effect of over 60% in size; note: potency is the fitted concentration of half-maximal effect
[10] = qHTS assay to identify small molecule antagonists of the thyroid receptor (TR) signaling pathway - cell viability counter screen (AID 743064); note: nearly all actives have a fitted effect of over 50% in size; note: potency is the fitted concentration of half-maximal effect
Method in brief: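 Counter screen for cytotoxicity: compound plus T3 (1 nM final) on GH3.TRE-Luc cells, 23.5 h at 37 °C, then fluorescence viability readout with CellTiter-Fluor.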

[11] = target: Nuclear receptor subfamily 1 group I member 2 (Homo sapiens) (UniProt O75469); experiment: CYP3A4 induction through human pregnane X receptor (PXR) by small molecules, qHTS assay (AID 1346984); note: nearly all actives have a fitted effect of over 40% in size
Method in brief: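 After 24 h at 37C with compound, DPX-2 cells (HepG2, co-transfected PXR response element and CYP3A4 promoter-luciferase) got 3uM final P450-Glo Luciferin-IPA for 3 h; One-Glo luminescence followed.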

[12] = qHTS assay to test for compound auto fluorescence at 460 nm (blue) in HepG2 cells (AID 720687)
Method in brief: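 Blue-channel autofluorescence (Ex/Em 405/460 nm, triamterene-equivalent) was measured after 1 hr compound exposure at 37 C, 5% CO2. Cells were HepG2, plated overnight at 37 C in MEM plus 10% FBS.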

[13] = target: Estrogen receptor (Homo sapiens) (UniProt P03372); experiment: qHTS assay to identify small molecule antagonists of the estrogen receptor alpha (ER-alpha) signaling pathway (AID 743069; active = well fitted curve in the direction sought with a large enough effect in the signal ratio in the repeat runs, not every such curve was filed as active; inconclusive = weak or mixed curves, or effect the other way; inactive = no such curve, though single readings can be large or run the other way; the % refers to the signal ratio)
Method in brief: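 Antagonist mode: compounds in DMSO were co-added with 17beta-estradiol to ER-alpha-bla HEK293 cells (2% charcoal-stripped serum) and left 18 h at 37C. Reporter inhibition was measured as FRET fluorescence after 2 h LiveBLAzer substrate at room temperature.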

[14] = target: Estrogen receptor (Homo sapiens) (UniProt P03372); experiment: qHTS assay to identify small molecule agonists of the estrogen receptor alpha (ER-alpha) signaling pathway (AID 743075; calls by dose curve;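 note: HEK293 GripTite cells with ER-alpha and UAS-driven beta-lactamase reporter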; note: potency is the fitted concentration of half-maximal effect)
[15] = target: Estrogen receptor (Homo sapiens) (UniProt P03372); experiment: qHTS assay to identify small molecule agonists of the estrogen receptor alpha (ER-alpha) signaling pathway using the BG1 cell line (AID 743079); note: nearly all actives have a fitted effect of over 20% in size; note: potency is the fitted concentration of half-maximal effect
[16] = qHTS assay to identify small molecule antagonists of the estrogen receptor alpha (ER-alpha) signaling pathway using the BG1 cell line (AID 743080; calls by dose curve;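 note: BG1 cells stimulated with 17beta-estradiol alongside compound; series mostly up to about 70 µM; nearly all actives have a fitted effect of over 25% in size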)
Method in brief: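 BG1Luc4E2, endogenous ER-alpha, 4xERE-luc; 5 d charcoal-stripped FBS, phenol red free; 24 h plating; cpd + 17beta-estradiol 21.5 h, 37 C/5% CO2; CellTiter-Fluor viability 30 min, then ONE-Glo luciferase 30 min RT.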

[17] = qHTS assay for small molecules that induce genotoxicity in human embryonic kidney cells expressing luciferase-tagged ATAD5 (AID 651632); note: nearly all actives have a fitted effect of over 15% in size
Method in brief: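 Concentration-response screen for ATAD5 upregulation in HEK293T luciferase reporter cells; 16 hr treatment at 37C, then luminescence after 30 min with Amplite at room temperature.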

[18] = qHTS assay for small molecule disruptors of the mitochondrial membrane potential - cell viability (AID 720634; calls by dose curve; note: nearly all actives have a fitted effect of over 20% in size; note: potency is the fitted concentration of half-maximal effect)
Method in brief: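 In this qHTS format, HepG2 cells plated overnight were pinned with compound, incubated 1 hr, and assayed for ATP luminescence with CellTiter-Glo after m-MPI dye addition.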

[19] = target: Aryl hydrocarbon receptor (Homo sapiens) (UniProt P35869); experiment: qHTS assay to identify small molecule that activate the aryl hydrocarbon receptor (AhR) signaling pathway (AID 743085);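 note: HG2L7.5c1 human HepG2 liver cells with stably integrated DRE-driven firefly reporter; series mostly up to about 70 µM; nearly all actives have a fitted effect of over 15% in size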
Method in brief: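 Measured in HG2L7.5c1 cells: CellTiter-Fluor signal (30 min incubation, 37C) for viability, then luciferase luminescence (30 min, room temperature). Compound contact time was 24 h at 37C, following a 5 h pre-incubation.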

[20] = target: Peroxisome proliferator-activated receptor gamma (Homo sapiens) (UniProt P37231); experiment: qHTS assay to identify small molecule agonists of the peroxisome proliferator-activated receptor gamma (PPARg) signaling pathway (AID 743094; active = well fitted activation curve with a large enough effect in the signal ratio in the repeat runs, not every such curve was filed as active; inconclusive = weak or mixed curves, or effect the other way; inactive = no such curve, though single readings can be large or run the other way; the % refers to the signal ratio)
Method in brief: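 Fluorescence-based beta-lactamase readout in HEK293H PPARg UAS-bla cells after 17 h compound exposure (37C) and 1 h B/G FRET substrate incubation at room temperature.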

Aryl hydrocarbon receptor (Homo sapiens), sequence (P35869 whole entry, looked up): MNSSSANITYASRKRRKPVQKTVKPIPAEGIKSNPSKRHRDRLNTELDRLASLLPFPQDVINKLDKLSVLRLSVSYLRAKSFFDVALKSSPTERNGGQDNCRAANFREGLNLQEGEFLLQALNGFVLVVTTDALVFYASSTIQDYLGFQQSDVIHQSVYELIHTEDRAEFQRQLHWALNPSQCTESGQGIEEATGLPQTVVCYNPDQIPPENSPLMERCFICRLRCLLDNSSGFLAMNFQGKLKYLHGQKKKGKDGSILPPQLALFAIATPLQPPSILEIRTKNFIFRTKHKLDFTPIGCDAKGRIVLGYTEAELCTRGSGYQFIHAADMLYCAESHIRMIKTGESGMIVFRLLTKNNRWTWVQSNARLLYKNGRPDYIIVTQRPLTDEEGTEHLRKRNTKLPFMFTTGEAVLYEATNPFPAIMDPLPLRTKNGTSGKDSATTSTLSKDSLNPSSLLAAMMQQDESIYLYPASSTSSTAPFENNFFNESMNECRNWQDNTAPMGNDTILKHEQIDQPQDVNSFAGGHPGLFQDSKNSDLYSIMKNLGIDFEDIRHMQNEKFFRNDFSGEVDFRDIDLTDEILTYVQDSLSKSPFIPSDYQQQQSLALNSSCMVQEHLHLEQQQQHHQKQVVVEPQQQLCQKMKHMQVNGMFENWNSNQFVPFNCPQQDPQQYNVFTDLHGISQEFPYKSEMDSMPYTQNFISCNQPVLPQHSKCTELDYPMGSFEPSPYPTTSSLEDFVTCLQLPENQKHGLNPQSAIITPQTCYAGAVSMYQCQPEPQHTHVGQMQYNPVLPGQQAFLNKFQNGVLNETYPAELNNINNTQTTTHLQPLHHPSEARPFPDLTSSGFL
Glucocorticoid receptor (Homo sapiens), sequence (P04150 whole entry, looked up): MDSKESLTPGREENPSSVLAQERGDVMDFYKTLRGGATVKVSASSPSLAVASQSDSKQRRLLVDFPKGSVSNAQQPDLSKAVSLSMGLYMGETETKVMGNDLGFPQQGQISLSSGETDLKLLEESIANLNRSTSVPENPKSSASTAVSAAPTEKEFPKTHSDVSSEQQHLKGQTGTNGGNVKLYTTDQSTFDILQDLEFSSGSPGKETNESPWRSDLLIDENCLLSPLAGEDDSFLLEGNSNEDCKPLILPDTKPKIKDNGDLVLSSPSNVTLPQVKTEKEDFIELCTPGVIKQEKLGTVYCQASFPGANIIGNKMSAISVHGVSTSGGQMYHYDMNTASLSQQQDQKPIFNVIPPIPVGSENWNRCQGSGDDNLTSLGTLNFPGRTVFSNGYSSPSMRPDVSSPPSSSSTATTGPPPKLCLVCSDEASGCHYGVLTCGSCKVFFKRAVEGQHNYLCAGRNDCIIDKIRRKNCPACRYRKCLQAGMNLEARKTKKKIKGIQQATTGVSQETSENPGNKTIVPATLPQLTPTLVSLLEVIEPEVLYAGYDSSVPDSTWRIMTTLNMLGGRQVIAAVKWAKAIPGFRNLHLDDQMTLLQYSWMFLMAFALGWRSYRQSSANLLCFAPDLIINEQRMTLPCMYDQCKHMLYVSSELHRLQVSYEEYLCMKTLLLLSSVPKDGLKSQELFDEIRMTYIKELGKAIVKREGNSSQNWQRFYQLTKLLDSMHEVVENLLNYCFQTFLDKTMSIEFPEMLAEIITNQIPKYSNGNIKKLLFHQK
Peroxisome proliferator-activated receptor gamma (Homo sapiens), sequence (P37231 whole entry, looked up): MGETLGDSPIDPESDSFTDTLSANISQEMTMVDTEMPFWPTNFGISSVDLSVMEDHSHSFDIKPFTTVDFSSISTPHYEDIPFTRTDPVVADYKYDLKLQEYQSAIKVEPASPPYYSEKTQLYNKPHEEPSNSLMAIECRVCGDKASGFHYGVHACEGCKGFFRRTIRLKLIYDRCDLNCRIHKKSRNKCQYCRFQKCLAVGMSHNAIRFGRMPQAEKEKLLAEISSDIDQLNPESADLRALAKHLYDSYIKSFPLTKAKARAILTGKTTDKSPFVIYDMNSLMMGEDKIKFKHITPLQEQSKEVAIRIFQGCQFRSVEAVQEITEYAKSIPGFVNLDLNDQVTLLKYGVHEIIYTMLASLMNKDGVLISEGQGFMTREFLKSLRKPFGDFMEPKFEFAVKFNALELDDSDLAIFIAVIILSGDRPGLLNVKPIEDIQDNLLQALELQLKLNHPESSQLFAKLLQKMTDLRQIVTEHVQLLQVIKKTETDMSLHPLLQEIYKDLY
Estrogen receptor (Homo sapiens), sequence (P03372 whole entry, looked up): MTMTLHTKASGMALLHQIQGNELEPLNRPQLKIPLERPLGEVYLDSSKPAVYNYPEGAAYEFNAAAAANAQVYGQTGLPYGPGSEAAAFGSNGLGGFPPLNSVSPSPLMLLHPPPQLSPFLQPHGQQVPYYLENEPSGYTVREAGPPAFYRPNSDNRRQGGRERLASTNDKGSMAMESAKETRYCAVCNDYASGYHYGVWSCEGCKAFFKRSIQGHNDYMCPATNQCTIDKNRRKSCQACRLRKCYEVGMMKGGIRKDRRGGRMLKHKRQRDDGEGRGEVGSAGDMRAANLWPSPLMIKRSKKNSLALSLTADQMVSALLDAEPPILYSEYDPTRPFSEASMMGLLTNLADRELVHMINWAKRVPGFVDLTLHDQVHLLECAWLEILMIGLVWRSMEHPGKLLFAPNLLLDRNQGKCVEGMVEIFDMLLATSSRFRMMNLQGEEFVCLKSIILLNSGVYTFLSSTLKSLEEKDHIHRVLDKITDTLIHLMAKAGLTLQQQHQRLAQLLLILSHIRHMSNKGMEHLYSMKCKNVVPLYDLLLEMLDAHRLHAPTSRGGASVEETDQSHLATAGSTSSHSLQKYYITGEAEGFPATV

| SMILES | outcome [1] | Potency [2] | Potency [3] | Potency [4] | outcome [5] | Potency [6] | Potency [7] | Potency [8] | Potency [9] | Potency [10] | Potency [11] | Potency [12] | Potency [13] | Potency [14] | Potency [15] | Potency [16] | Potency [17] | Potency [18] | Potency [19] | Potency [20] |
| --- | --- | --- | --- | --- | --- | --- | --- | --- | --- | --- | --- | --- | --- | --- | --- | --- | --- | --- | --- | --- |
| Cc1nnc2n1-c1ccc(Cl)cc1C(c1ccccc1Cl)=NC2 | inactive | inactive | inactive | inactive | inactive | inactive | inactive | inactive | inactive | inactive | inactive |  |  |  |  |  |  |  |  |  |
| CC(=O)OCC(=O)[C@H]1CC[C@H]2[C@@H]3CC[C@H]4C[C@H](O)CC[C@]4(C)[C@H]3C(=O)C[C@]12C |  | inactive |  | inactive | inactive | inactive |  | inactive | inactive | inactive | inactive | inactive | inactive | inactive | inactive | inactive |  |  |  |  |
| O=S(=O)(O)c1cc(O)ccc1O | inactive | inactive | inactive | inactive |  | inactive | inactive | inactive | inactive | inactive |  |  |  |  |  |  | inactive | inactive |  |  |
| O=C1CCO1 |  |  | inactive | inactive | inactive | inactive |  | inactive | inactive | inactive | inactive | inactive | inactive | inactive | inactive | inactive | inactive | inactive | inactive |  |
| CC(C)CCC(=O)O[C@H]1CC[C@H]2[C@@H]3CCC4=CC(=O)CC[C@]4(C)[C@H]3CC[C@]12C | inactive | inactive | inactive | inactive | inactive | inactive | 7.5 µM (active) | inactive | inactive | 33.5 µM (active) | inactive | inactive |  | 4.77 µM [inconclusive] (active) | 0.0668 µM (active) | inactive | inactive |  | inactive | inactive |
| CN(C)CCCCCCN(C)C |  | inactive | inactive | inactive | inactive | inactive | inactive | inactive | inactive | inactive |  | inactive |  |  |  |  |  | inactive | inactive |  |
| CCC(=O)O[C@]1(c2ccccc2)CCN(C)C[C@H]1C | inactive | inactive | inactive | inactive | inactive |  | 21.1 µM (active) |  |  |  | inactive | inactive | inactive | inactive | inactive | inactive |  |  | inactive |  |
| c1ccccc1 |  |  | inactive | inactive | inactive | inactive |  | inactive | inactive | inactive |  |  | inactive | inactive | inactive | inactive | inactive | inactive |  | inactive |
| C[C@H]1CC[C@]2(NC1)O[C@H]1C[C@H]3[C@@H]4CC[C@H]5C[C@@H](O[C@@H]6O[C@H](CO)[C@H](O[C@@H]7O[C@H](CO)[C@@H](O)[C@H](O[C@@H]8OC[C@@H](O)[C@H](O)[C@H]8O)[C@H]7O[C@@H]7O[C@H](CO)[C@@H](O)[C@H](O)[C@H]7O)[C@H](O)[C@H]6O)CC[C@]5(C)[C@H]4CC[C@]3(C)[C@H]1[C@@H]2C |  | inactive | inactive | inactive | inactive |  |  | 2.37 µM (active) | 2.37 µM (active) | 2.37 µM (active) | inactive |  |  | 9.52 µM [inconclusive] (active) |  |  |  | 3.35 µM (active) | inactive |  |
| CC(C)(C)c1ccc(O)cc1 | inactive | inactive | inactive | inactive |  |  |  |  |  |  |  | inactive |  |  |  |  |  |  |  |  |
| O=C(CCl)c1ccc(Oc2ccc(C(=O)CCl)cc2)cc1 | inactive | inactive | inactive |  | inactive |  | 26.6 µM (active) | 29.8 µM (active) |  | inactive | inactive |  | inactive | inactive |  | inactive | inactive | inactive | inactive |  |
| CC1(C)S[C@@H]2[C@H](N)C(=O)N2[C@H]1C(=O)O | inactive | inactive |  | inactive | inactive |  | inactive | inactive | inactive | inactive | inactive | inactive | inactive | inactive | inactive | inactive | inactive | inactive | inactive | inactive |
| O=[N+]([O-])c1cc(I)c(O)c(I)c1 | inactive | inactive | inactive | inactive |  | inactive |  |  |  | 26.6 µM (active) | inactive | inactive |  |  |  |  |  |  | inactive |  |
| CNc1ccc(C(=O)CC(O)CCC(C)C2OC(=O)CC(O)CC(=O)CC(O)CC(O)CC(O)CC(O)CC3(O)CC(O)C(C(=O)OC)C(CC(O[C@@H]4O[C@H](C)[C@@H](O)[C@H](N)[C@@H]4O)/C=C/C=C/C=C/C=C/C=C/C=C/C=C/C2C)O3)cc1 (stereo not given in full) | inactive | inactive | inactive |  | inactive | inactive |  |  |  | inactive | inactive | inactive | inactive | inactive | inactive | inactive |  | inactive | inactive |  |
| CN=C1CN(O)C(c2ccccc2)=c2cc(Cl)ccc2=N1 | inactive | inactive |  | inactive | inactive | inactive |  | inactive | inactive | inactive | inactive | inactive | inactive | inactive | inactive | inactive | inactive | inactive | inactive |  |
| c1csc(C2(N3CCCCC3)CCCCC2)c1 | inactive | inactive | inactive | inactive | inactive |  | inactive | inactive | inactive | inactive | inactive | inactive | inactive | inactive | inactive | inactive | inactive | inactive |  | inactive |
| CN[C@H]1C[C@@H](N)[C@H](O)[C@@H](O[C@@H]2O[C@H](CO)[C@H](O)[C@@H]3OC4(O[C@H]23)O[C@H](C(N)CO)[C@H](O)[C@H](O)[C@H]4O)[C@@H]1O (stereo not given in full) | inactive |  | inactive | inactive | inactive |  | inactive | inactive | inactive | inactive | inactive | inactive | inactive | inactive | inactive |  | inactive | inactive | inactive |  |
